# Results reported in PubChem BioAssay.
# Where “and” joins values, the source holds several entries; their conditions need not be identical. Equal entries are not always repeated. Calls of active or inactive are those of the source. Cut-off read from the data, not from the text of the source, unless noted: active = inhibition above about 80%; inactive = the rest.
# What was measured:
# [1] = hESC survival regulators, cell-based (AID 493140; call rule not given here;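 note: cells exposed to compounds for four days before counting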); conditions: human embryonic stem cell survival screen; stronger effect = higher value
# [2] = sensitizers of A549 cells to miR-34 induction, primary screen, imaging, A549 dox-inducible miR-34, nuclei and caspase counts (AID 1347080;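 active = compounds whose cell count with miR-34 switched on is under 0.7 times the count with it off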); conditions: A549 miR-34 inducible, Hoechst nuclei count, 48 h
# [3] = survival rescue of mitochondrial mutant cells in low glucose, primary screen, MELAS cybrids, Rieske KO mouse fibroblasts, CellTiter-Glo (AID 1508586;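 active = mean z-score across replicates of 1.96 or higher in either the MELAS or the Rieske mutant cell line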;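 note: z relative to plate mean and SD of compound and empty wells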)
# [4] = LFS_MB_P medulloblastoma growth inhibition, cell-based, chromothripsis tumors, cisplatin or BGB combos (AID 1671449); conditions: LFS_MB_P medulloblastoma cells;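 note: cells exposed for 96 hours; 0% = vehicle DMSO and 100% = killing by high DMSO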
# [5] = HDN33 neuroblastoma growth inhibition, cell-based, chromothripsis tumors, cisplatin or BGB combos (AID 1671450); conditions: HDN33 neuroblastoma cells, stronger effect = higher value;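 note: cells exposed to compound for four days; 0% = vehicle DMSO and 100% = cell killing by high DMSO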
# [6] = ICB984 medulloblastoma cell growth inhibition, synergistic combos for chromothripsis tumors, cisplatin or BGB combos (AID 1671451; call rule not given here;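 note: cells exposed for 96 hours before readout; 0% = vehicle DMSO and 100% = killing by high DMSO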); conditions: ICB984 medulloblastoma cells, drug combinations, stronger effect = higher value
# [7] = LFS_MB_1R medulloblastoma cell growth inhibition, synergistic combos for chromothripsis tumors, cisplatin or BGB combos (AID 1671452); conditions: LFS_MB_1R medulloblastoma cells, stronger effect = higher value;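 note: cells exposed for 96 hours before readout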
# [8] = HTB85 osteosarcoma cell growth inhibition, synergistic combos for chromothripsis tumors, BGB or cisplatin IC20 combos (AID 1671453); conditions: HTB85 osteosarcoma cells, drug combinations, stronger effect = higher value;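 note: cells exposed for 96 hours before readout; 0% = vehicle DMSO and 100% = high DMSO killing control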
# [9] = CRL2098 osteosarcoma cell growth inhibition, synergistic combos for chromothripsis tumors, BGB or cisplatin IC20 combos (AID 1671454); conditions: CRL2098 osteosarcoma cells, drug combinations, stronger effect = higher value;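 note: cells exposed for 96 h before readout; 0% = vehicle DMSO and 100% = killing by high DMSO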
# [10] = HD-MB03 medulloblastoma cell growth inhibition, synergistic combos for chromothripsis tumors, BGB or cisplatin IC20 combos (AID 1671455; in the data active = inhibition above about 83%;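 note: 0% = vehicle DMSO and 100% = high DMSO as cytotoxic control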); conditions: HD-MB03 medulloblastoma cells, stronger effect = higher value
# [11] = UWB1.289 ovarian carcinoma cell growth inhibition, synergistic combos for chromothripsis tumors, BGB or cisplatin combos (AID 1671456); conditions: UWB1.289 ovarian carcinoma cells, stronger effect = higher value;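 note: cells exposed to compound for four days; 0% = vehicle DMSO and 100% = killing by high DMSO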
# [12] = LFS_MB_2R medulloblastoma cell growth inhibition, synergistic combos for chromothripsis tumors, cisplatin combos (AID 1671457); conditions: LFS_MB_2R medulloblastoma cells, stronger effect = higher value;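 note: cells exposed to compound for four days before readout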
# [13] = MDA-MB-436 breast carcinoma cell growth inhibition, synergistic combos for chromothripsis tumors, BGB or cisplatin combos (AID 1671458; call rule not given here;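 note: cells exposed for 96 hours; 0% = vehicle DMSO and 100% = killing by high DMSO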); conditions: MDA-MB-436 breast carcinoma growth inhibition, drug combinations, stronger effect = higher value
# [14] = UWB1.289_BRCA1 ovarian cancer growth, cell-based, BGB or cisplatin combinations (AID 1671459); conditions: UWB1.289 BRCA1 ovarian carcinoma, drug combinations, stronger effect = higher value
# [15] = human astrocyte viability loss, single and combined drugs, cytotoxicity control for chromothriptic childhood tumor combination screen, cell-based, BGB or cisplatin IC20 combos (AID 1671460); conditions: Human astrocytes, drug combinations, stronger effect = higher value;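 note: cells exposed to compounds for 96 hours before viability readout; 0% = vehicle and 100% = killing control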
# [16] = growth inhibition of BT084 medulloblastoma cells, cell-based, ICGC_MB145, cisplatin and BGB IC40 combos (AID 1671461); conditions: drug combinations, stronger effect = higher value;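 note: cells exposed to drugs for 96 hours; 0% = vehicle DMSO and 100% = high DMSO full killing control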
# [17] = growth inhibition of RCMB18 medulloblastoma cells, cell-based, cisplatin and BGB IC40 combos (AID 1671462); conditions: stronger effect = higher value;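 note: cells exposed to compound for four days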
# [18] = growth inhibition of CRL1545 osteosarcoma cells, cell-based, cisplatin and BGB IC20 combos (AID 1671464); conditions: stronger effect = higher value;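 note: cells exposed to compound for 96 hours before readout; 0% = vehicle DMSO and 100% = high DMSO killing control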
# [19] = measured here: combination with BGB IC40, at 0.05 µM
# [20] = measured here: with BGB IC20 combination, at 0.5 µM
# [21] = measured here: with cisplatin IC20 combination, at 0.5 µM
# [22] = measured here: combination with cisplatin, at 0.5 µM
# [23] = measured here: combination with cisplatin, at 5 µM
compound,measurement,setting,value
Cc1cn(C2CC(N=[N+]=[N-])C(CO)O2)c(=O)[nH]c1=O (stereo not given),survival,[1],10.2 (inactive)
same,fold change,"[2]; stronger effect = lower value, cell number ratio, induced over uninduced",0.983 (inactive)
same,fold change,[2]; measured here: relative caspase fold change +Dox/-Dox,1.14
same,cell count,"[2]; measured here: total cells with miR-34 induction, stronger effect = lower value",8190
same,cell count,[2]; measured here: total cells without miR-34 induction,8330
same,z-score,"[3]; MELAS cybrid survival, CellTiter-Glo 48 h, stronger effect = higher value",-0.326 (inactive)
same,z-score,"[3]; Rieske KO mouse fibroblast survival, CellTiter-Glo 72 h",-0.454
same,inhibition,"[4]; at 0.5 µM, stronger effect = higher value",-14.1% (inactive) and -29.8% (inactive)
same,inhibition,"[4]; measured here: combination with BGB IC20, at 0.005 µM",-13.1% and -7.61%
same,inhibition,"[4]; measured here: combination with BGB IC40, at 0.005 µM",-10.5% and -37.1%
same,inhibition,[4]; [19],-24.2% and -22.6%
same,inhibition,"[4]; measured here: combination with cisplatin, at 0.5 µM, stronger effect = higher value",-21.8% and -53%
same,inhibition,"[4]; measured here: combination with cisplatin, at 5 µM, stronger effect = higher value",-32.8% and -21.5%
same,inhibition,"[5]; BGB combo, at 5 µM",-43.8% and -18.1%
same,inhibition,[5]; at 0.5 µM,-49.6% (inactive) and 10.8% (inactive)
same,inhibition,"[5]; cisplatin combo, at 5 µM",-26% and 16.6%
same,inhibition,[5]; [20],-50.2% and 15%
same,inhibition,[5]; [21],-46.8% and 4.29%
same,inhibition,"[5]; single agent, at 5 µM",-44.8% and -1.12%
same,inhibition,"[6]; BGB IC20 combo, at 0.005 µM",-34.8% and -14.5%
same,inhibition,"[6]; BGB IC40 combo, at 0.005 µM",-37.8% and -34.3%
same,inhibition,"[6]; BGB IC40 combo, at 0.05 µM",-19.4% and -8.93%
same,inhibition,[6]; at 0.5 µM,-42.3% (inactive) and -13.3% (inactive)
same,inhibition,"[6]; cisplatin combo, at 0.05 µM",-22.8% and -13.2%
same,inhibition,"[6]; cisplatin combo, at 0.5 µM",-48.8% and -6.3%
same,inhibition,"[6]; cisplatin combo, at 5 µM",-19.3% and -19.8%
same,inhibition,"[6]; measured here: 5 uM single agent, at 5 µM",-29% and -10.5%
same,inhibition,[7]; at 0.5 µM,-35.4% (inactive) and -15.1% (inactive)
same,inhibition,[7]; [19],-33.7% and -15%
same,inhibition,[7]; [22],-50% and -12.6%
same,inhibition,[7]; [23],-73.7% and 10.3%
same,inhibition,[8]; at 0.5 µM,-30.9% (inactive) and 5.14% (inactive)
same,inhibition,"[8]; measured here: with BGB IC20, at 0.5 µM",-44.2% and -2.77%
same,inhibition,"[8]; measured here: with BGB IC20, at 5 µM",-49% and -21.3%
same,inhibition,"[8]; measured here: with cisplatin IC20, at 0.5 µM",-19.6% and 10.7%
same,inhibition,"[8]; measured here: with cisplatin IC20, at 5 µM",-35.3% and 18.4%
same,inhibition,"[8]; single agent, at 5 µM",-30.3% and -3.23%
same,inhibition,[9]; at 0.5 µM,-75.6% (inactive) and -23.9% (inactive)
same,inhibition,"[9]; measured here: combination with BGB at IC20, at 0.5 µM",-42.6% and -11.7%
same,inhibition,"[9]; measured here: combination with cisplatin at IC20, at 0.5 µM",-96.9% and -12%
same,inhibition,[10]; at 0.5 µM,-21.5% (inactive) and -4.43% (inactive)
same,inhibition,"[10]; measured here: combo with BGB at IC20, at 0.5 µM",-16.2% and -1.6%
same,inhibition,"[10]; measured here: combo with cisplatin at IC20, at 0.5 µM",-27.8% and -2.64%
same,inhibition,[11]; at 0.5 µM,-6.97% (inactive) and -2.38% (inactive)
same,inhibition,"[11]; measured here: inhibition with BGB combination, at 0.05 µM",-33.2% and -11.1%
same,inhibition,"[11]; measured here: inhibition with cisplatin combination, at 0.05 µM",-13% and -8.1%
same,inhibition,[12]; at 0.5 µM,3.25% (inactive) and -11.1% (inactive)
same,inhibition,[12]; [22],-9.8% and -20.4%
same,inhibition,[12]; [23],-113% and -20.1%
same,inhibition,[13]; at 0.5 µM,-19.9% (inactive) and -9.1% (inactive)
same,inhibition,"[13]; measured here: BGB combination, at 0.5 µM",-17.7% and -10.4%
same,inhibition,"[13]; measured here: BGB combination, at 5 µM",-13.1% and -23.1%
same,inhibition,"[13]; measured here: cisplatin combination, at 0.5 µM",-42.5% and -8.26%
same,inhibition,"[13]; measured here: cisplatin combination, at 5 µM",-32% and 1.63%
same,inhibition,"[14]; BGB combination, concentration series, at 5 µM",-27.1% and 1.57%
same,inhibition,[14]; at 0.5 µM,-15.8% (inactive) and 1.59% (inactive)
same,inhibition,"[14]; cisplatin combination, concentration series, at 5 µM",-5.2% and 7.24%
same,inhibition,[15]; at 0.5 µM,1.65% (inactive) and 1.35% (inactive)
same,inhibition,"[15]; measured here: combo with BGB IC20, at 0.5 µM",10% and -0.346%
same,inhibition,"[15]; measured here: combo with cisplatin IC20, at 0.5 µM",-32% and 7.19%
same,inhibition,[16]; at 0.5 µM,-31.2% (inactive) and -18.3% (inactive)
same,inhibition,"[16]; cisplatin combination, at 0.5 µM",-20.4% and -7.03%
same,inhibition,"[16]; cisplatin combination, at 5 µM",-13.7% and 8.51%
same,inhibition,"[16]; measured here: BGB IC40 combination 0.05 uM, at 0.05 µM",-13.5% and -22.4%
same,inhibition,"[16]; single agent, at 5 µM",-33.2% and -6.84%
same,inhibition,[17]; at 0.5 µM,-27.2% (inactive) and -6.41% (inactive)
same,inhibition,"[17]; cisplatin combo, at 5 µM",-15.6% and -7.21%
same,inhibition,"[17]; measured here: BGB IC40 combination, at 0.05 µM",-27% and -25%
same,inhibition,[17]; [22],-39.9% and -10.1%
same,inhibition,"[17]; single agent, at 5 µM",-41.5% and -29.4%
same,inhibition,[18]; at 0.5 µM,-61.3% (inactive) and 13.1% (inactive)
same,inhibition,[18]; [20],-40.5% and 10%
same,inhibition,[18]; [21],-75.6% and 14.6%
same,inhibition,"[18]; single agent, at 0.05 µM",-59.4% and 9.83%
same,inhibition,"[18]; single agent, at 5 µM",-40.3% and 11.6%
